Inconclusive results are not listed. Activity calls are given as the source filed them. Unless noted, the call rests on the fitted dose curve.
How the values were obtained:
[1] = qHTS assay to identify small molecule agonists of the sonic hedgehog signaling (Shh) pathway (AID 1259368); further: nearly all actives have a fitted effect of over 15% in size; further: potency means the concentration at half of the fitted maximal effect;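 on activity change: NIH/3T3-derived 3T3Gli1-Luc cells carrying a stable Gli1-driven firefly luciferase reporter; series mostly up to about 92 µM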
In short: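 Hedgehog pathway agonism scored by increased firefly luciferase luminescence in 3T3Gli1-Luc cells treated 24 hr at 37 C; detection used a 30 min room-temperature reagent incubation.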

[2] = qHTS assay to identify small molecule antagonists of the sonic hedgehog signaling (Shh) pathway (AID 1259369); further: nearly all actives have a fitted effect of over 45% in size; further: potency means the concentration at half of the fitted maximal effect
In short: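 NIH/3T3 stable Gli1-Luc clone, 2,000 cells/well, 4hr settle; cpd + conditioned medium 24hr; Luc reagent 30min RT; luminescence.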

[3] = molecular target: Estrogen receptor beta (Homo sapiens) (UniProt Q92731); assay: qHTS assay to identify small molecule antagonists of the estrogen receptor beta (ER-beta) signaling pathway (AID 1259378; active means well fitted inhibition curve with a large enough effect in the signal ratio in the repeat runs, not every such curve was filed as active; the % refers to the signal ratio)
Estrogen receptor beta (Homo sapiens), sequence (Q92731 whole entry, looked up): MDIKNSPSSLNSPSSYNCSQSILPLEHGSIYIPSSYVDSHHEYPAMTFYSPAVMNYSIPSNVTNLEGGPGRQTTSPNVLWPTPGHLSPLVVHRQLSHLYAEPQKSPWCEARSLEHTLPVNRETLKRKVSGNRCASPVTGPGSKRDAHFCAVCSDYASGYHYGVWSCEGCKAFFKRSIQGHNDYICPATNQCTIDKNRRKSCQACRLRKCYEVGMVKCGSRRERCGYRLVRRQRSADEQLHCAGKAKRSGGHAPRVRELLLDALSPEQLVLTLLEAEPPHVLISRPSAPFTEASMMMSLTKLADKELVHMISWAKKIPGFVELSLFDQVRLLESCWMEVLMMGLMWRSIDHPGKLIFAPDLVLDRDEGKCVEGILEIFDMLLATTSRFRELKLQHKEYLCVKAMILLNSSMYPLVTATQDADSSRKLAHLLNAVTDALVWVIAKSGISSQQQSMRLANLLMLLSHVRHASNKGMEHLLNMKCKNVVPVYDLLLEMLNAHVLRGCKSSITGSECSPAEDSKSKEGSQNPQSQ
In short: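 Antagonist mode: compounds added to beta-lactamase reporter HEK293T ER-beta-UAS cells stimulated with E2 (1nM final), 16 hr at 37C. LiveBLAzer B/G FRET substrate, 2 hours room temperature, fluorescence read-out.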

[4] = qHTS assay to identify small molecule agonists of the androgen receptor (AR) signaling pathway in the presence of an antagonist - cell viability counter screen (AID 1259379; active means well fitted curve in the direction sought with a large enough effect in the repeat runs; an effect the other way counts as inactive or inconclusive; further: nearly all actives have a fitted effect of over 25% in size; further: potency means the concentration at half of the fitted maximal effect;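 on activity change, negative = cytotoxicity: MDA-kb2 human breast cancer cells carrying an MMTV luciferase reporter; series mostly up to about 92 µM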)
In short: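 MDA-kb2 viability measured by CellTiter-Fluor fluorescence in the same wells as the luciferase signal; nilutamide 3.0uM final; 15-point compound titration; 16 hr at 37C.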

[5] = qHTS assay to identify small molecule antagonists of the estrogen receptor beta (ER-beta) signaling pathway - cell viability counter screen (AID 1259382; active means well fitted curve in the direction sought with a large enough effect in the repeat runs; an effect the other way counts as inactive or inconclusive;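 further: HEK293T cells carrying ER-beta-UAS-bla reporter stimulated with estradiol; series mostly up to about 92 µM; nearly all actives have a fitted effect of over 55% in size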)
In short: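 Readout: luminescence, CellTiter-Glo, same wells as bla assay. System: ER-beta-UAS-bla GripTite HEK293T, 2% charcoal-stripped FBS. Exposure: compounds plus 1nM 17-beta-estradiol, 16 hr, 37C.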

[6] = molecular target: Estrogen receptor (Homo sapiens) (UniProt P03372); assay: qHTS assay to identify small molecule agonists of the estrogen receptor alpha (ER-alpha) signaling pathway in the presence of an antagonist (AID 1259383); further: nearly all actives have a fitted effect of over 15% in size; further: potency means the concentration at half of the fitted maximal effect; on activation: top concentration of the series differs between compounds
Estrogen receptor (Homo sapiens), sequence (P03372 whole entry, looked up): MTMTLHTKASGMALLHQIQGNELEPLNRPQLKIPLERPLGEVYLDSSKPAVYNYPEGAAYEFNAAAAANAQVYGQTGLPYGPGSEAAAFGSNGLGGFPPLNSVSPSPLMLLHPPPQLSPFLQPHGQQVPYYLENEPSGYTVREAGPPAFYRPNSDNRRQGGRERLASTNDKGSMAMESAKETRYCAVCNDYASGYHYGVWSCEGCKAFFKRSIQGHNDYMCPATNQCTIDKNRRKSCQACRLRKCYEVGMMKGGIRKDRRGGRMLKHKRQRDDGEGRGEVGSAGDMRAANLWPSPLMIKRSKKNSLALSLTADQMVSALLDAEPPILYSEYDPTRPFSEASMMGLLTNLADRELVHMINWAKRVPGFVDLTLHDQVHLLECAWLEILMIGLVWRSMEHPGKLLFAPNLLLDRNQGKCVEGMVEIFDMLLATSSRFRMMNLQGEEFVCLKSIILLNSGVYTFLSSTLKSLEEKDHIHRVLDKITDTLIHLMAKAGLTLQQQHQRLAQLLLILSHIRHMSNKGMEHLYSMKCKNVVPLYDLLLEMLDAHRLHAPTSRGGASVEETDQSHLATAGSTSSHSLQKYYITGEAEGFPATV
In short: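 Quantitative HTS confirmation: compounds titrated at 15 concentrations onto estrogen-deprived VM7Luc4E2 cells carrying a four-ERE luciferase construct, with ICI-182,780 present at 10.0nM final. Signal is luminescence after 22hr exposure.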

[7] = qHTS assay to identify small molecule agonists of the estrogen receptor beta (ER-beta) signaling pathway - cell viability counter screen (AID 1259380; active means well fitted curve in the direction sought with a large enough effect in the repeat runs; an effect the other way counts as inactive or inconclusive; further: nearly all actives have a fitted effect of over 30% in size; further: potency means the concentration at half of the fitted maximal effect)
In short: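 Measured: luminescence from CellTiter-Glo after 30 min at room temperature, added to wells already read for the LiveBLAzer FRET reporter (2 hr substrate); ER-beta-UAS-bla HEK293T cells had 16 hr compound treatment at 37C, 5% CO2.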

[8] = qHTS assay to identify small molecule agonists or antagonists of the thyroid stimulating hormone receptor (TSHR) signaling pathway - wild type cell line counter screen (AID 1259384)
In short: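 Counter screen in untransfected Hek293: compounds (15-point titration, triplicate) plus phosphodiesterase inhibitor Ro20-1724 added after 18 h plating; 30 min RT. Intracellular cAMP via competitive d2/cryptate immunoassay, 1 h incubation.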

[9] = molecular target: Androgen receptor (Homo sapiens) (UniProt P10275); assay: qHTS assay to identify small molecule agonists of the androgen receptor (AR) signaling pathway in the presence of an antagonist (AID 1259381); further: nearly all actives have a fitted effect of over 15% in size; further: potency means the concentration at half of the fitted maximal effect
Androgen receptor (Homo sapiens), sequence (P10275 whole entry, looked up): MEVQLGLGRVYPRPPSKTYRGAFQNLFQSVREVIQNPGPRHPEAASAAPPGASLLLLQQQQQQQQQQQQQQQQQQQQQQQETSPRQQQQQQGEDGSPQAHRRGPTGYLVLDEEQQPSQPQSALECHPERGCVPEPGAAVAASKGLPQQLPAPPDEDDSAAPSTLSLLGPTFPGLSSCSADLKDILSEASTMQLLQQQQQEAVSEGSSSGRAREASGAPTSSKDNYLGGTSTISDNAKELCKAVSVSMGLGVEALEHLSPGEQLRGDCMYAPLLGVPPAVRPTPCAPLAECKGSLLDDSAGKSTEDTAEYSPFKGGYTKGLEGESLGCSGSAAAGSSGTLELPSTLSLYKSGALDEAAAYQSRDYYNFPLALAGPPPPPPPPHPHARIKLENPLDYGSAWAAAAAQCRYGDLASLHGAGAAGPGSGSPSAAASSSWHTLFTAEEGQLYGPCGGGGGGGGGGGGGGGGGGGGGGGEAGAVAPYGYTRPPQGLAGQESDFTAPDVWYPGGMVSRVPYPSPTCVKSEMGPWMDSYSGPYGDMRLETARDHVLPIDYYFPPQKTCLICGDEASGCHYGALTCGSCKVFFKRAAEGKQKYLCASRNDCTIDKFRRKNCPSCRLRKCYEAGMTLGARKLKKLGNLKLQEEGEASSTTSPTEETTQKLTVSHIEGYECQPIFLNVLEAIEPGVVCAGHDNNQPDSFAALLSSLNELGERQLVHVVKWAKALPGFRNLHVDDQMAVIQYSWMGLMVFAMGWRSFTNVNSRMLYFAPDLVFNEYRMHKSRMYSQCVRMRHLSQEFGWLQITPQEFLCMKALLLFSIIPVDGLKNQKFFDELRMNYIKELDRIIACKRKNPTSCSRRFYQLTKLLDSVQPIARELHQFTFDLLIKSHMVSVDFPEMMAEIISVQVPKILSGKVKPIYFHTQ
In short: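 Luminescent ONE-Glo read, 30min at room temperature, follows 16hr compound exposure (15 concentrations) of MDA-kb2 cells at 37C, 0% CO2, with nilutamide added at 3.0uM final.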
On the % scale 0 is the no-effect control and ±100 the full control effect.

Cc1ccc(Cl)c(OCC(O)CNC(C)(C)C)c1 (stereo unspecified)
inactive: Potency [1] | Potency [2] | Potency [3] | Potency [4] | Potency [5] | Potency [6]

Nc1ccccc1Nc1ccccc1
active: Potency [2] 2.74 µM
inactive: Potency [1] | Potency [4] | Potency [7] | Potency [5]

c1ccc(-c2ccc(-c3ccccc3)cc2)cc1
active: Potency [6] 0.629 µM
inactive: activity change [1] 4.66% [at 18.9 µM, stronger effect = higher value] | activity change, negative = inhibition [2] 32.6% [at 19 µM] | activity change, negative = cytotoxicity [4] -0.211% [at 19 µM] | activity change, negative = cytotoxicity [7] 0.175% [at 19 µM] | activity change, negative = cytotoxicity [5] -1.89% [at 19 µM]

COC=O
inactive: activity change [1] -3.86% [at 8.39 µM, stronger effect = higher value] | activity change, negative = inhibition [2] 0% [at 8.39 µM] | activity, negative = inhibition [3] 1.13% [at 8.39 µM] | activity change, negative = cytotoxicity [4] 0.257% [at 8.39 µM] | activity change, negative = cytotoxicity [5] 10.9% [at 8.39 µM] | activation [6] 1.27% [at 8.39 µM] | cAMP activity change [8] -7.06% [at 8.39 µM]

O=P(c1ccccc1)(c1ccccc1)c1ccccc1
inactive: Potency [1] | Potency [2] | Potency [4] | Potency [7] | Potency [5] | Potency [6] | outcome [8]

O=C(O)CCc1nc2ccccc2[nH]1
inactive: Potency [1] | Potency [2] | Potency [4] | Potency [7] | Potency [5]

CC(C)(C)N
inactive: Potency [1] | Potency [2] | Potency [4] | Potency [7] | Potency [5] | Potency [6] | outcome [8]

CC[C@H](NC(C)C)[C@H](O)c1ccc(O)c2[nH]c(=O)ccc12
inactive: Potency [1] | Potency [2] | Potency [4] | Potency [7] | Potency [9] | Potency [5] | Potency [6]

Cc1cc(C)n(CO)n1
inactive: Potency [1] | Potency [2] | Potency [4] | Potency [7] | Potency [5] | outcome [8]

Nc1ccc(C(=O)Oc2ccccc2)c(O)c1
inactive: Potency [1] | Potency [2] | Potency [4] | Potency [7] | Potency [5] | outcome [8]

O=C(O)c1cccc(C(=O)O)c1C(=O)O
inactive: Potency [1] | Potency [2] | Potency [4] | Potency [9] | Potency [6] | outcome [8]
active: Potency [7] 13.8 µM

C[C@H](N)C(=O)N[C@@H](C)C(=O)NC1[C@H]2CN(c3nc4c(cc3F)c(=O)c(C(=O)O)cn4-c3ccc(F)cc3F)C[C@@H]12 (stereo partly specified)
inactive: Potency [1] | Potency [2] | Potency [4] | Potency [7] | Potency [9] | Potency [5] | Potency [6] | outcome [8]

O=C(C1CCCCC1)N1CC(=O)N2CCCc3ccccc3C2C1 (stereo unspecified)
inactive: Potency [1] | Potency [2] | Potency [4] | Potency [7] | Potency [9] | Potency [6] | outcome [8]

COc1ccnc2c1CCCCC2S(=O)c1nc2ccccc2[nH]1 (stereo unspecified)
inactive: Potency [1] | Potency [2] | Potency [3] | Potency [4] | Potency [5] | Potency [6] | outcome [8]

C=CC(=O)NC(C)(C)C
inactive: Potency [1] | Potency [2] | Potency [4] | Potency [7] | Potency [5] | Potency [6] | outcome [8]

CC(C)C/C=C(\C=O)c1ccccc1
inactive: Potency [1] | Potency [2] | Potency [4] | Potency [7] | Potency [5] | Potency [6] | outcome [8]

CC(C)NC(=O)c1ccccc1N
inactive: Potency [1] | Potency [2] | Potency [4] | Potency [7] | Potency [5] | Potency [6] | outcome [8]

CCCCCCCCCCCCCCCCN
inactive: Potency [1] | Potency [2] | Potency [4] | Potency [7] | Potency [5] | Potency [6] | outcome [8]

Cc1cc(SC2=C(O)C[C@@](CCc3ccc(N)cc3)(C(C)C)OC2=O)c(C(C)(C)C)cc1CO
inactive: Potency [1] | Potency [2] | Potency [4] | Potency [7] | Potency [9] | outcome [8]

O=C(O)CNc1ccccc1
inactive: Potency [1] | Potency [2] | Potency [4] | Potency [7] | Potency [5] | outcome [8]

CCc1c(C)[nH]c2c1C(=O)C(CN1CCOCC1)CC2 (stereo unspecified)
inactive: Potency [1] | Potency [2] | Potency [4] | Potency [7] | Potency [5] | outcome [8]

CCCC(=O)OCCC(C)C
inactive: Potency [1] | Potency [2] | Potency [4] | Potency [7] | Potency [9] | Potency [5] | Potency [6] | outcome [8]

COc1cccc([C@H](O)C2CCN(CCc3ccc(F)cc3)CC2)c1OC
active: Potency [2] 54.5 µM
inactive: Potency [1] | Potency [3] | Potency [5] | outcome [8]

CCCCOC(=O)CC#N
active: Potency [2] 32.1 µM
inactive: Potency [1] | Potency [4] | Potency [7] | Potency [5] | Potency [6] | outcome [8]

CC(CC(C#N)(c1ccccc1)C(C)C)N(C)C (stereo unspecified)
inactive: Potency [1] | Potency [2] | Potency [4] | Potency [7] | Potency [9] | Potency [5] | Potency [6] | outcome [8]

CC(=O)Oc1cccc2c1C(=O)c1c(OC(C)=O)cc(C(=O)O)cc1C2=O
inactive: Potency [1] | Potency [2] | Potency [7] | Potency [9] | Potency [5] | outcome [8]
active: Potency [4] 26.6 µM

CCCCCCCCCCCCN1CCOCC1
inactive: Potency [1] | Potency [2] | Potency [3] | Potency [4] | Potency [5] | Potency [6] | outcome [8]

CCC(C(=O)O)c1ccc(N2Cc3ccccc3C2=O)cc1 (stereo unspecified)
inactive: Potency [1] | Potency [2] | Potency [4] | Potency [7] | Potency [9] | Potency [5] | Potency [6]

CC(C)CCCCCOC(=O)CS
inactive: Potency [1] | Potency [2] | Potency [4] | Potency [7] | Potency [5] | Potency [6] | outcome [8]

C=CC(=O)OCCCCCCCCCC
inactive: Potency [1] | Potency [2] | Potency [4] | Potency [7] | Potency [5] | Potency [6] | outcome [8]

CC1(COc2ccc(CC3SC(=O)NC3=O)cc2)CCCCC1 (stereo unspecified)
active: Potency [7] 10.6 µM
inactive: Potency [1] | Potency [2] | Potency [4] | Potency [5] | Potency [6] | outcome [8]

O=C(OCCCCCOC(=O)c1ccccc1)c1ccccc1
inactive: Potency [1] | Potency [2] | Potency [4] | Potency [7] | Potency [5] | Potency [6] | outcome [8]

CCCCC(CC)COCCC#N (stereo unspecified)
inactive: Potency [1] | Potency [2] | Potency [4] | Potency [7] | Potency [5] | outcome [8]

CNc1ccccc1
inactive: Potency [1] | Potency [2] | Potency [4] | Potency [7]

COC(=O)/C=C/C(C)=C\C=C\C(C)=C\C=C\C=C(C)\C=C\C=C(C)\C=C\C(=O)O
inactive: Potency [1] | Potency [2] | Potency [3] | Potency [7] | Potency [9] | Potency [5] | outcome [8]

CCN(CC)CC(=O)OCC(=O)[C@@]1(O)CC[C@H]2[C@@H]3CCC4=CC(=O)CC[C@]4(C)[C@H]3[C@@H](O)C[C@@]21C
inactive: Potency [1] | Potency [2] | Potency [4] | Potency [7] | Potency [5] | Potency [6] | outcome [8]
active: Potency [9] 0.211 µM

O=C(O)COCC(=O)O
inactive: Potency [1] | Potency [2] | Potency [4] | Potency [7] | Potency [5] | outcome [8]

Oc1ccc(CCNCCCCCCNCCc2ccccc2)cc1O
active: Potency [2] 9.44 µM
inactive: Potency [1] | Potency [4] | Potency [7] | Potency [6] | outcome [8]

CC(C)CC(C)(C)C
inactive: Potency [1] | Potency [2] | Potency [4] | Potency [6] | outcome [8]
active: Potency [7] 35.7 µM

CS(C)=O
inactive: Potency [1] | Potency [4] | Potency [7] | Potency [5] | outcome [8]
active: Potency [2] 68.6 µM

Nc1cccc2c(=O)[nH][nH]c(=O)c12
active: Potency [7] 24.5 µM
inactive: Potency [1] | Potency [2] | Potency [4] | Potency [6] | outcome [8]

[O-][n+]1ccc(Cl)cc1
inactive: Potency [1] | Potency [2] | Potency [4] | Potency [5]

O=[N+]([O-])c1cccc(I)c1
inactive: Potency [1] | Potency [2] | Potency [4] | Potency [7] | Potency [5] | outcome [8]

COC(=O)C(C)(C)C
inactive: Potency [1] | Potency [2] | Potency [4] | Potency [5] | outcome [8]

CC(COc1ccccc1)NC(C)C(O)c1ccc(O)cc1 (stereo unspecified)
inactive: Potency [1] | Potency [2] | Potency [4] | Potency [7] | Potency [5] | outcome [8]

Cc1ccc(S(=O)(=O)NC(=O)NC2CCCC2)cc1
inactive: Potency [1] | Potency [2] | Potency [4] | Potency [7] | outcome [8]

O=Cc1ccc([N+](=O)[O-])cc1
inactive: Potency [1] | Potency [2] | Potency [4] | Potency [7] | Potency [5] | outcome [8]

Cc1ccc(NC(=O)c2ccc(CN3CCN(C)CC3)cc2)cc1Nc1nccc(-c2cccnc2)n1
inactive: Potency [1] | Potency [4] | Potency [9] | Potency [5] | Potency [6] | outcome [8]
active: Potency [2] 2.66 µM

CC(C)C[C@H](NC(=O)[C@H](Cc1ccccc1)NC(=O)c1cnccn1)B(O)O
inactive: Potency [1] | Potency [2] | Potency [6] | outcome [8]
active: Potency [4] 0.0473 µM | Potency [7] 4.22 µM

Cc1ccc(NC=O)c(C)c1
inactive: Potency [1] | Potency [2] | Potency [4] | Potency [7] | Potency [6] | outcome [8]

O=C(O)c1cccnc1Nc1cccc(C(F)(F)F)c1
inactive: Potency [1] | Potency [2] | Potency [4] | Potency [6]

CCc1ccc2c(c1)C(=O)c1ccccc1C2=O
inactive: Potency [2] | Potency [4] | Potency [7] | outcome [8]
active: Potency [1] 6.86 µM | Potency [6] 2.43 µM

OCCOc1cccc(OCCO)c1
inactive: Potency [1] | Potency [2] | Potency [4] | Potency [7] | Potency [5] | outcome [8]

CCc1cnc(C(=O)O)c(C(=O)O)c1
inactive: Potency [1] | Potency [2] | Potency [4] | Potency [5]

CCc1ccc(C(=O)C(C)CN2CCCCC2)cc1 (stereo unspecified)
inactive: Potency [1] | Potency [2] | Potency [4] | Potency [7] | Potency [5] | outcome [8]

Reference: PubChem BioAssay (Tox21)
